Source: PubChem (several laboratories)
TWEAK-Fn14 inh: inhibitors of TWEAK-Fn14 signaling, primary screen, luciferase reporter cells, uHTS; TWEAK-stimulated Fn14 reporter cells, luciferase luminescence, 8 h; inhibition, % at 10 µM; actives 2% (n = 360,000); AID 1159606, 2016; in the data active means inhibition above about 50%
PAX8 reporter: inhibitors of PAX8-driven TPO luciferase reporter, primary screen, RMG-I cells, single concentration; actives 1.2% (n = 360,000); SteadyGlo, 24 h; inhibition, % at 12.6 µM;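 active means mean replicate inhibition at least 60% with every replicate also reaching 60%; inconclusive means only one of the two criteria is met; inactive means mean below 60% and not all replicates reaching 60%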;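 further: luciferase light reporting Pax8 driven TPO promoter activity; plate controls were median of neutral control wells for no effect and mitoxantrone controls for full effect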
LGR2 antag: inhibitors of bursicon-induced LGR2 CRE-luciferase signal, primary screen, cell-based, HEK293, CRE-luciferase reporter, bursicon stimulation | Drosophila bursicon receptor LGR2 (rickets) | bursicon-stimulated, 4 h | inhibition, % at 9.99 µM | actives 0.35% (n = 380,000) | AID 720647, 2013;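 active means drop in luminescence signal, shown as inhibition above about 50% in the replicate tests, limit read from the data, passing the limit was not always enough; inconclusive means probably only some replicates passing the limit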;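 further: agonist challenge used bursicon conditioned medium at about half maximal strength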
LMP1 NFkB inh: EBV LMP1-driven NF-kappaB luciferase reporter inhibitors, primary screen, cell-based, luminescence, single point; actives 0.69% (n = 350,000); LMP1-induced NF-kappaB luciferase reporter cells; inhibition, % at 12.5 µM; in the data active means inhibition above about 41%; inconclusive means no clear call, values can overlap the other calls;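 further: 0% = neutral control wells and 100% = reference inhibitor control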
EWS-Fli block: EWS/Fli-driven NR0B1 reporter inhibitors, primary screen, A673 cells, NR0B1 luciferase, luminescence, MLPCN library; AID 651661, 2012; actives 0.67% (n = 350,000); viability-normalised; inhibition, % at 12.6 µM;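 active means mean inhibition of at least 50% after viability correction, with every replicate also passing that limit; inconclusive means mean reaches 50% but only one of two replicates passes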;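 further: firefly luciferase signal divided by Alamar Blue viability fluorescence both relative to DMSO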
TROY NFkB inh: inhibitors of TROY-driven NF-kB signaling, primary screen, Q293 LMP1-TROYcd cells, NF-kB luciferase, uHTS; Q293 LMP1-TROYcd NF-kB luciferase reporter, 4 h; inhibition, % at 10 µM; actives 0.98% (n = 360,000);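 active means compounds whose plate-normalised and pattern-corrected inhibition of the luciferase reporter signal at the single screening dose is 50% or more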
An asterisk follows results filed as active; ? = inconclusive; . = no result given. An excerpt weighted towards active compounds, which were near 3.2% of everything screened.

SMILES	TWEAK-Fn14 inh	PAX8 reporter	LGR2 antag	LMP1 NFkB inh	EWS-Fli block	TROY NFkB inh
C[C@H]1CCCCO[C@H](CN(C)C(=O)Nc2ccc(F)cc2)[C@@H](C)CN([C@@H](C)CO)C(=O)c2cc(NC(=O)Nc3ccc(F)cc3)ccc2O1	.	-10	10	.	1	.
CCOC(=O)c1c(O)c2cc(Cl)ccc2n(CC)c1=O	9	0	0	.	15	2
Cn1cnc(S(=O)(=O)N2C[C@H](O)COC[C@@H]3O[C@H](CC(=O)NCc4cc(F)cc(F)c4)CC[C@H]32)c1	.	-15	3	.	-6	.
N/C(=N\OC(=O)c1ccc(Cl)cc1Cl)c1ccccc1	91*	.	.	-30	.	63*
Cc1ccc(S(=O)(=O)c2cc3ccccc3oc2=Nc2ccc3c(c2)OCO3)cc1	-29	18	.	2	.	-21
Cc1ccc(SCc2[nH]nc3c2C(c2ccc(C)o2)C(C#N)=C(N)O3)cc1 (stereo not given)	17	.	4	66*	7	5
O=C(CCl)N1N=C(c2cccs2)CC1c1ccco1 (stereo not given)	67*	11	1	-9	71*	1
COc1ccc(NC(=O)N2CCCc3ccccc32)c(OC)c1	51*	-107	3	8	-8	70*
CCOc1ccc2nc(COC(=O)c3ccncc3)c(C(=O)c3ccccc3)[n+]([O-])c2c1	52*	-36	-47	.	-46	61*
CCN(CC)CCN(C(=O)c1ccccc1OC)c1nc2ccc(F)cc2s1	-27	-8	-16	-2	-10	76*
C[C@@H]1CCCCO[C@@H](CN(C)C(=O)Cc2ccccc2)[C@@H](C)CN([C@@H](C)CO)C(=O)c2cc(NC(=O)Nc3ccc(C(F)(F)F)cc3)ccc2O1	.	79*	-8	.	-4	.
COC(=O)c1cccc(-c2ccc(C(c3c(C)[nH][nH]c3=O)c3c(C)[nH][nH]c3=O)o2)c1	8	-15	-2	17	-14	82*
COCCSc1nnc(NC(=O)CCS(=O)(=O)c2ccccc2)s1	15	80*	-2	10	-16	-4
O=C(NCCc1ccc(Cl)cc1)c1ccc2c(c1)OCO2	-5	-181	-123	-43	-49	-57
COC(=O)C1=C(C)N(Cc2ccc(C(F)(F)F)cc2)C(=NCc2ccccc2)NC1c1cccc(C(F)(F)F)c1 (stereo not given)	.	?	8	.	34	.
CCOC(=O)c1ccc(NS(C)(=O)=O)cc1	82*	.	1	1	.	.
COc1ccc2c3c([nH]c2c1)[C@@H](CO)N(C(=O)Nc1ccc(F)cc1)CC31CN(S(=O)(=O)c2cn(C)cn2)C1	.	.	-15	.	21	.
O=C(/C=C/c1ccc(OCCCF)cc1)Nc1ccnc(-c2ccncc2)n1	14	-9	10	4	6	24
C=CCn1cc(/C=N/Nc2nc3ccccc3[nH]2)c2ccccc21	53*	2	-12	-34	-40	13
CC1(Cc2ccc(Cl)cc2)C(=O)Nc2ccc(-c3cccnc3)cc21 (stereo not given)	84*	-25	19	.	-5	53*
CCCc1cc(=O)[nH]c(SCC(=O)N2N=C(c3ccc(Cl)cc3)CC2c2ccco2)n1 (stereo not given)	69*	24	-26	-7	2	29
O=C(c1nnsc1S(=O)(=O)c1ccc(Cl)cc1)N1CCOCC1	91*	93*	102*	39	1	68*
C[C@H]1CN([C@@H](C)CO)C(=O)c2cc(NC(=O)CCN3CCOCC3)ccc2O[C@H]1CN(C)C(=O)Nc1ccccc1	.	-11	12	.	.	.
CCOC(=O)N1CCN(C(=O)CSCC(=O)Nc2nc(-c3ccc(OC)cc3)cs2)CC1	7	.	.	5	.	14
CSC1=NC(C(Cl)(Cl)Cl)N=C(c2ccc(C)cc2)N1 (stereo not given)	22	-9	16	10	59*	7
O=C(O)/C=C/C(=O)NCc1ccccc1	5	82*	3	0	-1	5
COc1ccc(S(=O)(=O)N2c3ccccc3OCC2c2ccccc2)cc1 (stereo not given)	79*	0	.	18	.	41
C[C@H](CO)N1C[C@H](C)[C@@H](CN(C)C(=O)C2CCCCC2)OCCCC[C@H](C)Oc2ccc(NC(=O)Nc3ccc(C(F)(F)F)cc3)cc2C1=O	.	.	4	.	9	.
CN1C(=O)c2cc(NC(=O)c3cccs3)ccc2OC[C@@H]2O[C@H](CC(=O)NCCN3CCCCC3)CC[C@H]21	.	0	-22	.	7	.
